# Laboratory results: PubChem BioAssay AID1347156 (National Center for Advancing Translational Sciences (NCATS), 2019)
# Inconclusive results are not listed. Where a call stands in place of a potency, no number is given. Activity calls are given as the source filed them. Calls follow the shape of the dose curve; as a rule, active = well fitted cell-killing curve with a large enough effect; inconclusive = small, poorly fitted or top-dose-only effect; inactive = flat fitted curve, though single readings scatter.
# Experiment: DAPI mCherry counterscreen qHTS for Zika virus inhibitors; also: nearly all actives have a fitted effect of over 55% in size
# Conditions: Vero cells, DAPI nuclear count cytotoxicity, imaging 48-72 h, infected with Zika reporter virus, MOI 1; series mostly up to 32.6 µM
# Procedure, shortened: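 Imaging read-out after fixation and Hoechst nuclear staining: percent infection from mCherry-positive cells (above 3 SD of negative controls) and nuclear counts. Setup: Vero cells pre-plated overnight, compound added, infected with ZIKV-mCherry (MOI 1), 48-72 hrs, 37 degrees C.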
# Potency is read from the fitted curve at half-maximal effect.
row,SMILES,Potency
1,CCc1oc2ccccc2c1C(=O)c1cc(Br)c(O)c(Br)c1,11.2 µM (active)
2,COC(=O)c1ccc([C@H]2Nc3ccc(S(=O)(=O)Nc4ccc(C)cc4)cc3[C@H]3C=CC[C@H]32)cc1,inactive
3,O=C(O)c1c(Br)c(Br)c(Br)c(Br)c1C1c2ccc(O)cc2Oc2cc(O)ccc21,20 µM (active)
4,COc1cc(C(=O)NS(=O)(=O)c2ccccc2C)ccc1Cc1cn(C)c2ccc(NC(=O)OC3CCCC3)cc12,35.5 µM (active)
5,Cc1nc(N=Nc2ccc(S(=O)(=O)O)cc2S(=O)(=O)O)c(COP(=O)(O)O)c(C=O)c1O,inactive
6,O=C(O)c1ccc(C2Nc3ccccc3-c3nnc(SCc4ccc(Cl)cc4)nc3O2)cc1 (configuration not stated),inactive
7,C[C@@H](NC(=O)c1ccc(Cl)cc1)c1c(-c2ccc(F)cc2)noc1C(=O)O,inactive
8,COc1ccc(NS(=O)(=O)c2ccc3c(c2)[C@H]2C=CC[C@H]2[C@@H](c2ccc(C(=O)O)cc2)N3)cc1,inactive
9,O=C(Nc1c(C(=O)O)oc2ccccc12)c1ccc(C(F)(F)F)cc1,inactive
10,Cc1cccc(C)c1-n1c(SCC(=O)Nc2ccc(C(=O)O)cc2)nnc1-c1cccc([S+](=O)([O-])N2CCCC2)c1,inactive
11,O=S(=O)(O)c1ccc2c(N=Nc3ccc(S(=O)(=O)O)c4ccccc34)c(O)c(S(=O)(=O)O)cc2c1,inactive
12,Cc1cc(-c2ccc(N=Nc3c(S(=O)(=O)O)cc4cc(S(=O)(=O)O)cc(N)c4c3O)c(C)c2)ccc1N=Nc1c(S(=O)(=O)O)cc2cc(S(=O)(=O)O)cc(N)c2c1O,inactive
13,CC1(C(=O)O)NCCc2cc(O)c(O)cc21 (configuration not stated),inactive
14,Cc1cc(C)cc(C(=O)N(C)[C@H](Cc2ccc(-c3ccccc3)cc2)C(=O)N[C@@H](Cc2c[nH]c3ccccc23)C(=O)O)c1,8.91 µM (active)
15,COc1ccc(-c2cc(=O)c3c(O)cc(O)c(-c4cc(-c5cc(=O)c6c(O)cc(O)cc6o5)ccc4OC)c3o2)cc1,12.6 µM (active)
16,CCC(=O)O[C@H]1[C@H](O[C@@H]2[C@@H](C)[C@H](O[C@H]3C[C@@](C)(OC)[C@@H](O)[C@H](C)O3)[C@@H](C)C(=O)O[C@H](CC)[C@@](C)(O)[C@H](O)[C@@H](C)C(=O)[C@H](C)C[C@@]2(C)O)O[C@H](C)C[C@@H]1N(C)C,35.5 µM (active)

row,SMILES,Potency
1,Cc1cccc(C(=O)Nc2ccc(C(=O)OCc3cc(=O)n4nc(C5CC5)sc4n3)cc2)c1,15.8 µM (active)
2,CC(C)=CCOc1ccc(/C=C/C(=O)c2ccc(OCC=C(C)C)cc2OCC(=O)O)cc1,25.1 µM (active)
3,O=C(OC1Cc2c(O)cc(O)cc2OC1c1cc(O)c(O)c(O)c1-c1c(C2Oc3cc(O)cc(O)c3CC2OC(=O)c2cc(O)c(O)c(O)c2)cc(O)c(O)c1O)c1cc(O)c(O)c(O)c1 (configuration not stated),inactive
4,O=C(Nc1ccc(-c2ccc(Cl)c(Cl)c2)cc1)C1=C(O)c2ccccc2S(=O)(=O)N1,8.91 µM (active)
5,O=C(O)c1cc(-n2c(/C=C\c3ccc(F)cc3)nc3ccccc3c2=O)ccc1Cl,inactive
6,CC(C)(C)Sc1c(CC(C)(C)C(=O)O)n(Cc2ccc(Cl)cc2)c2ccc(OCc3ccc4ccccc4n3)cc12,35.5 µM (active)
7,O=C(O)c1cnn(-c2nc3cc(OC(F)(F)F)c(Cl)cc3[nH]2)c1,inactive
8,O=c1c(O)c(-c2ccc(O)c(O)c2)oc2cc(O)ccc12,inactive
9,CC(C)(C)c1ccc(S(=O)(=O)Nc2ccc(O)c(Sc3nc4ccccc4s3)c2)cc1,14.1 µM (active)
10,COc1cc2c(c(O)c1OC/C=C(\C)CC/C=C(/C)CCC=C(C)C)CN(C(CCC(=O)O)C(=O)O)C2=O (configuration not stated),7.94 µM (active)
11,O=C(Nc1cccc(C(=O)OCc2cc(=O)n3nc(C4CC4)sc3n2)c1)c1cccc(F)c1,inactive
12,N#Cc1c(O)c2c(-c3ccc(-c4ccccc4O)cc3)csc2[nH]c1=O,inactive
13,Cc1cc(OCCCc2c(C(=O)O)n(Cc3cccnc3)c3c(-c4c(COc5ccc(N6CCN([S+](C)(=O)[O-])CC6)cc5)nn(C)c4C)cccc23)cc(C)c1Cl,14.1 µM (active)
14,O=C(COc1ccccc1C(=O)OCC(=O)Nc1cccc2ccccc12)Nc1ccc(Br)cc1,inactive
15,CCN(Cc1cccc(S(=O)(=O)O)c1)c1ccc(C(=C2C=CC(=[N+](CC)Cc3cccc(S(=O)(=O)O)c3)C=C2)c2ccc(O)cc2S(=O)(=O)O)cc1,inactive
16,COc1cc(-c2ccc(N=Nc3ccc4c(S(=O)(=O)O)cc(S(=O)(=O)O)c(N)c4c3O)c(OC)c2)ccc1N=Nc1ccc2c(S(=O)(=O)O)cc(S(=O)(=O)O)c(N)c2c1O,inactive
